# From PubChem BioAssay
# ATXN2 expr inh: Primary qHTS for Inhibitors of ATXN expression. HEK-293 ATXN2-luciferase reporter, luminescence, 24 h. Potency, µM (top dose mostly 57 µM), for the others: at the highest dose activity change, negative = inhibition, most hits filed as inhibitors. hit rate 0.72% among 360,000. AID 1745845, 2022; further: potency means the concentration at half of the fitted maximal effect; on the % scale 0 is the no-effect control and ±100 the full control effect; nearly all actives have a fitted effect of over 55% in size
#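 ATXN2-luciferase reporter cells (luciferase flanked by upstream and downstream ATXN2 gene portions) were treated 24 h at 37 °C with compounds at up to 57 uM. SteadyGlo luminescence gave expression; GF-AFC fluorescence gave viability.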
# D3 antag: qHTS of D3 Dopamine Receptor Antagonist: qHTS | D(3) dopamine receptor (Homo sapiens), P35462 | AID 652054, 2013 | hit rate 2.5% among 360,000 | max response, negative = inhibition, % | D3R cells, DiscoveRx beta-arrestin luminescence, antagonist mode; hits give low values; in the data active means max response below about -50%; inconclusive means no clear call, values can overlap the other calls; further: on the % scale 0 is the no-effect control and ±100 the full control effect
# Target sequence (P35462 whole entry, looked up): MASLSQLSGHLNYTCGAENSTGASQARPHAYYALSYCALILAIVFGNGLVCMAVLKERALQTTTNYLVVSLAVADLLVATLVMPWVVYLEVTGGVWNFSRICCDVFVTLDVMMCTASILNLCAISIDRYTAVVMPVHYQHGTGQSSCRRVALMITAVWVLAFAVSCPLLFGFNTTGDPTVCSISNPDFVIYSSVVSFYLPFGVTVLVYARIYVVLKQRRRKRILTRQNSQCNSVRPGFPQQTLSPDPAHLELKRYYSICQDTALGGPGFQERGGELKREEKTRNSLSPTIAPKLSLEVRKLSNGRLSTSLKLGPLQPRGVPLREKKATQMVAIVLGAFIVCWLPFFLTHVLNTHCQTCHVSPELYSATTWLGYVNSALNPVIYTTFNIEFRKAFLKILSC
#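 Cells plated overnight at 1500 cells/well, then exposed to library compounds with dopamine controls for 90 minutes at 37 degrees C. DiscoveRx reagent added for 30–60 minutes at room temperature; luminescence read, quantitative HTS format.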
# D3 ag: qHTS of D3 Dopamine Receptor Agonist: qHTS. hit rate 0.58% among 410,000. D(3) dopamine receptor (Homo sapiens), P35462. D3R DiscoveRx beta-arrestin cells, luminescence, 90 min. AID 652048, 2013. max activation, %; in the data active means max activation above about 30%; further: 0% is about no effect
#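 Cells at 1500/well, incubated overnight, then treated with pinned compounds (dopamine as control) for 90 min at 37 degrees C. DiscoveRx reagent added for 30 - 60 minutes at room temperature; luminescence read.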
# ATXN viability: Viability Counterscreen for Primary qHTS for Inhibitors of ATXN expression | S2 cells (HEK-293 line with an ATXN2-luciferase reporter) viability, CellTiter-Fluor protease fluorescence, 24 h | Potency, µM (titrated, usually from 56.7 µM), most hits filed as cytotoxic | hit rate 0.49% among 400,000; further: potency means the concentration at half of the fitted maximal effect; nearly all actives have a fitted effect of over 40% in size
# TGFb inhibitor: qHTS for Inhibitors of TGF-b | HepG2 CAGA-GFP TGF-b/SMAD3 reporter, GFP fluorescence, 18 h; TGF-beta stimulated, 500 pg/mL final | Potency, µM (highest dose often 46.1 µM), for the others: at the top dose activity, negative = inhibition, most hits filed as inhibitors | hit rate 1.2% among 410,000 | AID 588855, 2011; further: potency means the concentration at half of the fitted maximal effect; on the % scale 0 is the no-effect control and ±100 the full control effect; nearly all actives have a fitted effect of over 65% in size
#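 HEPG2 CAGA-GFP reporter cells (1000/well, DMEM with 1% FBS) received compounds, then recombinant TGF-beta at 500 pg/mL final for 18 hours at 37 degrees C. Per-cell GFP summed per well was normalised to unstimulated and stimulated DMSO controls before curve fitting.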
# HepG2 tox: qHTS for Inhibitors of TGF-b: Cytotox Counterscreen; HepG2 CAGA-GFP viability, ATP luminescence, 18 h; Potency, µM (highest dose often 46.1 µM), inactives show at the top dose activity change, negative = cytotoxicity, usual class: cytotoxic; hit rate 0.76% among 410,000; further: potency means the concentration at half of the fitted maximal effect
#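 HepG2 CAGA-GFP cells (1000/well, DMEM with 1% FBS) received compound, then TGF-beta at 500 pg/mL final, and were incubated 18 hours at 37 degrees C. Viability was read by CellTiter-Glo luminescence. Media-only wells were set as complete cell-killing and DMSO as no toxicity.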
# Active calls of the source: *; i = inactive; ? = inconclusive; . = not tested or not shown; ! = not confirmed by another sample; [ ] = another dose, or the depositor's remark. Sampled rows, rich in hits. Any-hit rate of the full collection: about 4.8%. Unless noted, the call rests on the fitted dose curve; in most records, active means well fitted curve in the direction sought with a large enough effect; inconclusive means small, poorly fitted or top-dose-only effect, or another doubt; inactive means no such curve, though single readings can be large; an effect the other way counts as inactive or inconclusive.
SMILES,ATXN2 expr inh,D3 antag,D3 ag,ATXN viability,TGFb inhibitor,HepG2 tox
O=C1CCCN1CCCNCC(O)c1ccccc1 (stereo unspecified),-9.2%,-9.1,-5.0,i,0.0%,9.7%
CCOc1ccc(N2CC(c3nc4ccccc4n3CCCCOc3ccc(OC)cc3)CC2=O)cc1 (stereo unspecified),?,.,8.8,?,?,-32.4%
COc1ccc(CC(N)c2csc(NC(=O)c3ccc(OC)cc3)n2)cc1 (stereo unspecified),-36.6%,-7.7,-5.4,i,?,-29.9%
Cc1cc(Cl)c(OCCCSc2nc(C)cc(=O)[nH]2)c(Br)c1,0.1%,19.7,41.4*,i,-8.6%,-28.7%
Cc1ccc(CNC(=O)CCCN2C(=O)CCn3nc(-c4cn(C)c5ccccc45)cc32)cc1,11.3%,.,1.6,i,-4.8%,-5.0%
Cc1nn(-c2ccccc2)c2nc(C3CC3)cc(C(=O)Nc3cccc(F)c3)c12,?,.,5.1,?,?,-45.2%
COc1ccc(Cl)cc1-c1n[nH]c(=S)o1,2.0%,-83.8*,-5.3,i,-1.0%,-2.5%
O=C(NC1CC2CCC(C1)N2Cc1ccco1)c1ccccc1 (stereo unspecified),1.2%,-69.3*,-2.9,i,3.5%,8.1%
O=C(NC1CCCCC1)N1CCN(CCc2ccccc2)CC1,-8.4%,-61.4*,-19.5,i,3.7%,-17.5%
OC(COC1CCCCC1)CN1CCCCC1 (stereo unspecified),5.3%,-71.7*,-18.1,i,-7.0%,1.6%
O=C(Nc1cc(F)ccc1F)c1cnn2c1NC(=C1CC1)C=C2C(F)F,.,.,.,.,8.5%,-2.3%
Cc1c(Cl)cccc1NS(=O)(=O)c1ccc2[nH]cc(C(=O)NC3CCCC3)c(=O)c2c1,-15.0%,.,-1.3,?,?,-25.9%
COc1ccc(Nc2oc(COc3ccc(OC)cc3)nc2C#N)cc1,14.1µM*,2.7,-0.7,i,-11.2%,-16.3%
N#Cc1cccnc1N1CCN(C(=O)c2ccc3c(c2)S(=O)(=O)c2ccccc2C3=O)CC1,-5.9%,-1.0,-5.8,i,0.1%,-0.6%
CC(C)(C)C1CCC(OCC(O)CN2CCN(c3ccccc3)CC2)CC1 (stereo unspecified),-0.9%,-20.1,58.7*,i,-1.5%,-37.4%
CC(C)c1ccccc1OCCCCN1CCCCC1,.,-103.4*,-21.7,i,-2.7%,-24.3%
CCOc1ccc(-n2ccnc(SCC(=O)NCc3cccc(OC)c3)c2=O)cc1,9.1%,-60.1*,-16.8,i,-2.4%,-31.5%
CCSc1c(C(=O)NC)ccc2c1C(=O)c1ccccc1C2=O,-12.6%,?,-11.2,i,6.3%,-23.1%
O=C(CC(C(=O)O)n1ccnc1)c1ccc(Cl)cc1 (stereo unspecified),.,.,.,.,-12.8%,6.3%
Cc1ccc(C)c(N2CCN(S(=O)(=O)c3c(C(=O)N4CCC(C)CC4)c(C)n(C)c3C)CC2)c1,.,.,-6.7,.,-25.8%,-13.5%
COc1ccc(C(=O)Nc2cccc(-c3cn4ccsc4n3)c2)c(OC)c1,.,.,63.0*,.,?,-34.5%
CN1CCCN(C(=O)c2ccc(Cl)cc2)CC1,4.1%,?,-8.1,i,21.6%,-42.2%
Nc1c(SCCC(=O)O)ccc2c1C(=O)c1ccccc1C2=O,-20.0%,-56.2*,-8.3,?,-2.5%,-33.5%
CCCSCCCNC(=O)C1CCN(c2nn3cc(-c4ccc(F)cc4)nc3s2)CC1,.,.,6.6,.,0.0%,-0.3%
O=[N+]([O-])c1ccc(-c2ccc(/C=N/Nc3nc(N4CCCCC4)nc(N4CCCCC4)n3)o2)cc1,16.4%[11.3 µM],15.5,9.6,.,3.3%,7.3%
COc1ccccc1CNc1nc(Nc2cccc(-c3cnco3)c2)c2sccc2n1,0.0%,0.0,13.1,20µM*,?,-71.6%
